# Bioassay records (PubChem)
# S2 tox: reduces viability in counter-screen for ATXN expression inhibitors; S2 cells (HEK-293 line with an ATXN2-luciferase reporter) viability, CellTiter-Fluor protease fluorescence, 24 h; Potency, µM (top dose mostly 56.7 µM), hits mostly cytotoxic; hit rate 0.49% among 400,000; note: nearly all actives have a fitted effect of over 40% in size
# KB-V1 cytotox: kills drug-selected multidrug resistant KB-V1 cells; KB-V1 MDR cells viability, CellTiter-Glo, 72 h; Potency, µM (highest dose often 46.1 µM), hits mostly cytotoxic; hit rate 3.4% among 400,000; note: % is set by controls: 0 for no effect and ±100 for the full control effect; nearly all actives have a fitted effect of over 60% in size
#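 Luminescent ATP read-out (CellTiter-Glo, 10 min) measures survival of drug-selected KB-V1 MDR cells after 72 h, 37 degrees C compound exposure. Medium: phenol-red-free DMEM, 10% FBS. Values from fitted concentration-response curves.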
# KB-3-1 cytotox: kills parental KB-3-1 adenocarcinoma cells. AID 1347075. KB-3-1 viability, CellTiter-Glo ATP luminescence, 72 h. hit rate 1.4% among 400,000. Potency, µM (titrated, usually from 46.1 µM), most hits filed as cytotoxic; note: % is set by controls: 0 for no effect and ±100 for the full control effect; nearly all actives have a fitted effect of over 60% in size
#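 Multi-concentration cytotoxicity screen in KB-3-1 cells grown in DMEM lacking phenol red with 10% FBS. After 72 h at 37 °C with compound, ATP-dependent luminescence was recorded.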
# HT1080 IDH1KD tx: toxicity to HT-1080 IDH1 knockdown cells (counter line) | Potency, µM (doses to about 46.1 µM), without a hit: at the top dose activity, negative = toxicity, usual class: cytotoxic | hit rate 2% among 360,000 | AID 686971 | HT-1080 IDH1 knockdown viability, ATP luminescence, 48 h;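 note: 0% = DMSO wells and -100% = cell-free medium wells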
#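 CellTiter-Glo luminescence after 48 h compound exposure at 37 degrees C of IDH1-knockdown HT-1080 cells in 5% FBS RPMI. %Activity scaled between DMSO wells and cell-free media wells, with curves fitted and assigned curve classes.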
# ATXN2 expr inh: inhibitors of ATXN2 expression; Potency, µM (highest dose often 57 µM), for inactives: top-dose activity change, negative = inhibition, most hits filed as inhibitors; hit rate 0.72% among 360,000; HEK-293 ATXN2-luciferase reporter, luminescence, 24 h; note: % is set by controls: 0 for no effect and ±100 for the full control effect; nearly all actives have a fitted effect of over 55% in size
#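 ATXN2-luciferase reporter cells (luciferase flanked by upstream and downstream ATXN2 gene portions) were treated 24 h at 37 °C with compounds at up to 57 uM. SteadyGlo luminescence gave expression; GF-AFC fluorescence gave viability.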
# HT1080NT lethal: kills 2HG-producing HT-1080-NT fibrosarcoma cells | AID 686970 | HT-1080-NT fibrosarcoma viability, CellTiter-Glo ATP luminescence, 48 h | Potency, µM (top dose mostly 46.1 µM), for the others: top-dose activity, negative = less viability, usual class: cytotoxic | hit rate 1.6% among 360,000;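 note: NT is the 2HG producing partner of a matched IDH1 knockdown line; 0% = DMSO-treated cells and -100% = media-only wells without cells; nearly all actives have a fitted effect of over 55% in size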
#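 Read-out is CellTiter-Glo luminescence after 10 minutes at room temperature, following 48 hours' compound treatment of HT-1080-NT cells (750 cells/well, RPMI, 5% FBS, 37 degrees C).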
# Active calls of the source: *; i = inactive; ? = inconclusive; nt = not tested or not shown; [ ] = another dose, or the depositor's remark. A selection: hits, their analogues and other compounds. The true share with any hit is near 6.2%. Calls come from the whole dose curve; as a rule, active = well fitted curve in the direction sought with a large enough effect; inconclusive = small, poorly fitted or top-dose-only effect, or another doubt; inactive = no such curve, though single readings can be large; an effect the other way counts as inactive or inconclusive. Potency is the fitted concentration of half-maximal effect.
SMILES,S2 tox,KB-V1 cytotox,KB-3-1 cytotox,HT1080 IDH1KD tx,ATXN2 expr inh,HT1080NT lethal
CC1(C)COC(/C=C/c2ccc([N+](=O)[O-])cc2)=N1,?,20.6µM*,?,23.1µM*,-10.4%,?
O=C(c1cccc(S(=O)(=O)N2CCCC2)c1)N1CCN(c2ccccc2F)CC1,i,6.51µM*,i,-5.5%,-7.7%,0.3%
CC(C)NC(=O)C1CCC(Cn2c(=O)c3sccc3n(CC(=O)NCc3ccccc3)c2=O)CC1 (centres undefined),i,?,i,nt,14.6%,nt
Cc1cccc(-c2nnc(SCCC(=O)O)o2)c1,i,i,i,nt,1.41µM*,nt
C=CCn1c(=O)c(C(=O)Nc2ccc(C)cn2)c(O)c2ccccc21,i,6.51µM*,?,11.1%,nt,5.0%
O=C(CN1C(=O)COc2ccc(Cl)cc21)Nc1cccc(C(=O)O)c1,i,?,i,nt,4.2%,nt
CC(=O)c1ccc(NC(=S)N2CCN(c3cccc(Cl)c3)CC2)cc1,i,i,i,4.9%,-11.3%[11.3 µM],-14.9%
COc1ccc(-c2cc(C(F)(F)F)n3nc(C(=O)Nc4sc5c(c4C#N)CCC(C)C5)cc3n2)cc1OC (centres undefined),i,i,?,nt,1.7%,nt
C=CCOc1ccc(/C=N/O)cc1Cl,?,i,11.6µM*,10.9%,2.0%,5.2%
COC(=O)C12OCC34C(CC5C(C)=C(O)C(=O)CC5(C)C3C(O)C1O)OC(=O)C(OC(=O)C=C(C)C)C24 (centres undefined),?,7.31µM*,0.206µM*,0.0366µM*,?,-26.4%
CCCC(=O)NC(c1ccccc1Cl)c1ccc2cccnc2c1O (centres undefined),i,?,?,?,3.16µM*,?
C[C@H]1CN([C@@H](C)CO)S(=O)(=O)c2ccc(C#Cc3ccccn3)cc2O[C@H]1CN(C)Cc1ccc(F)cc1,i,i,i,9.7%,3.7%,17.5%
CN(CC(=O)Nc1ccccc1C(F)(F)F)C(=O)COc1ncnc2sccc12,i,i,i,17.3%,11.2%,15.9%
CCOc1ccc(-c2nc(CNC(=O)NC3CCCCC3)c(C)o2)cc1,i,i,i,nt,17.0%,nt
CC1=Nc2cc(C(=O)NCCc3ccccc3)ccc2Sc2c(C)ccc(C)c21,?,0.411µM*,0.651µM*,nt,-18.2%,nt
Cc1noc(C)c1COc1ccc(C(=O)N2CCN(c3cccc(Cl)c3)CC2)cc1,i,i,i,2.4%,-7.3%,15.0%
CCOC(=O)N1CCN(/C=C(\C#N)c2nc3ccccc3s2)CC1,i,23.1µM*,i,-3.3%,12.6%,-18.9%
O=C(O)C1=C[C@H](c2csc3ccccc23)C[C@H](OCc2ccc(CO)cc2)O1,i,i,i,5.4%,1.3%,-0.1%
CC(=O)N1CCCc2cc(S(=O)(=O)N3CCC(C(=O)NCc4ccccc4Cl)CC3)ccc21,i,?,i,nt,1.1%,nt
COC1=C(Nc2ccc(OC)cc2)C(=O)c2ccccc2C1=O,?,?,i,-15.2%,3.2%,-6.0%
COC(=O)c1ccc(/C=C2/SC(=S)N(CCCC(=O)Nc3ccc(O)cc3)C2=O)cc1,i,i,?,-7.1%,1.5%,-9.3%
Cc1cc(NC(=O)CSc2nc(-c3cccs3)cc(C(F)(F)F)n2)no1,i,1.03µM*,1.64µM*,0.501µM*,-20.4%,0.794µM*
O=c1oc2ccccc2cc1-c1cn2cc(Cc3ccccc3F)sc2n1,?,i,?,nt,20.2%,nt
O=C(CCCN1C(=O)/C(=C\c2ccccc2)SC1=S)Nc1ccc(C(=O)O)cc1,i,?,i,-4.5%,5.1%,-6.9%
CC(C)CC(=O)NC(c1ccccc1Cl)c1c(O)ccc2ccccc12 (centres undefined),?,20.6µM*,?,?,?,-25.6%
SMILES,S2 tox,KB-V1 cytotox,KB-3-1 cytotox,HT1080 IDH1KD tx,ATXN2 expr inh,HT1080NT lethal
CC1CCc2c(sc(NC(=O)c3ccco3)c2C(=O)O)C1 (centres undefined),i,?,?,-26.1%,-0.5%,?
CCc1ccc(C(CNC(=O)c2ccc3c(=O)n(-c4ccccc4F)c(=S)[nH]c3c2)N(C)C)cc1 (centres undefined),i,i,i,32.6µM*,-19.6%,?
Cc1ccc(S(=O)(=O)N2CCN(C(=O)COc3ccc(Br)cc3)CC2)cc1,?,16.4µM*,i,-11.1%,-30.6%,-8.3%
Cc1cc(C)cc(OCc2ccc(C(=O)Nc3ccccc3F)o2)c1,i,?,i,nt,-11.5%,nt
O=C(NCC(c1cccs1)N1CCOCC1)c1cc(F)cc(F)c1 (centres undefined),i,?,?,5.8µM*,nt,7.31µM*
O=C(CCCCn1c(=O)c2ccccc2n(Cc2ccc(Cl)cc2)c1=O)NCc1ccco1,i,4.61µM*,14.6µM*,-17.4%[9.24 µM],-19.5%,?
Cc1cc([N+](=O)[O-])ccc1-c1ccc(C2Nc3ccccc3C(=O)N2O)o1 (centres undefined),?,i,23.1µM*,7.08µM*,?,?
CC(=O)N1CCN(S(=O)(=O)c2cccc(C(=O)OCc3cccc(F)c3)c2)CC1,i,18.4µM*,i,0.0%,-13.6%,-5.5%
CCCCOc1ccc(S(=O)(=O)NCc2csc(C)n2)cc1,i,?,18.4µM*,-21.8%[9.24 µM],-20.8%,?
CN(C(=O)CCl)C1CCCc2ccccc21 (centres undefined),?,?,5.8µM*,?,?,?
Cc1nn2c(-c3ccccc3)ccnc2c1-c1ccccc1,?,14.6µM*,i,4.4%,0.0%,9.2%
COc1ccc(-c2cc(NC=O)c3ncc(-c4ccc(OC)c(OC)c4)n3c2)cc1,?,3.66µM*,1.64µM*,0.581µM*,-26.1%,1.03µM*
Cc1cc(C)cc(NC(=O)CCn2c(=O)c3cccn3c3ccccc32)c1,i,?,9.2µM*,?,nt,-17.7%
COc1ccc(CCNC(=O)CCc2ccc(S(=O)(=O)NC(C)C)cc2)cc1OC,?,i,i,1.0%,1.3%,25.6%
CCC(=O)O[C@@H]1CC(=O)O[C@H](C)C/C=C/C=C/[C@H](O)[C@H](C)C[C@H](CC=O)[C@H](O[C@@H]2O[C@H](C)[C@@H](O[C@H]3C[C@@](C)(O)[C@@H](OC(=O)CC)[C@H](C)O3)[C@H](N(C)C)[C@H]2O)[C@H]1OC,i,nt,nt,nt,nt,nt
CCN(CC)CC(O)Cn1c(C)c(-c2ccccc2)c2cc([N+](=O)[O-])ccc21 (centres undefined),i,i,?,?,?,20.6µM*
COc1ccc(S(=O)(=O)N(CC(=O)NCCSc2ccccc2)c2ccc(Cl)cc2)cc1,i,i,i,nt,-22.6%,nt
Cc1ccc(C)c(N2CCN(C(=O)CCS(=O)(=O)c3ccc4c(c3)CC(=O)N4C)CC2)c1,i,i,i,nt,-24.3%,nt
